PubChem BioAssay AID1159580 (chemical genetic matrix, 2015)
Values joined by “and” are separate entries in the source; they are usually repeats but may differ in a detail not shown here. Equal values may be shown once. The whole screen tested about 5,500 compounds, of which about 2,000 (36%) were called active. Not shown: some 18% with an inconclusive outcome. Cut-off read from the data, not from the text of the source: active = normalized growth mostly below about 0.91 (no sharp cut-off); inconclusive = no clear call, values can overlap the other calls; inactive = mostly above about 0.92. Some of the results follow.

Test: chemical genetic growth profiling, strain panel (AID 1159580);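 note: tested at 20 µM; growth read once vehicle control cultures reached saturation at 30 °C; 1 = growth at the plate median or of vehicle wells; lower values mean less growth of the strain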
Conditions: S. cerevisiae deletion strains, growth OD

Measured: normalized growth

C[C@H]1[C@H]2CCC3C4CC=C5C[C@@H](N(C)C)CC[C@]5(C)C4CC[C@@]32CN1C (stereo partly specified)
active: locus YDR392W, strain spt3, hits give low values 0.551
inactive: locus YAL013W, strain DEP1, hits give low values 0.994 | locus YAL021C, strain ccr4, hits give low values 1.01 | locus YAL026C, strain drs2, hits give low values 0.997 | locus YAL030W, strain snc1, hits give low values 0.996 | locus YBL061C, strain skt5, hits give low values 0.995 | locus YBR009C, strain hhf1, hits give low values 0.95 | locus YBR021W, strain FUR4, hits give low values 1 | locus YBR023C, strain chs3, hits give low values 0.994 | locus YBR171W, strain sec66, hits give low values 0.983 | locus YBR229C, strain ROT2, hits give low values 0.956 | locus YBR231C, strain swc5, hits give low values 0.972 | locus YBR279W, strain paf1, hits give low values 0.994 | locus YCL011C, strain gbp2, hits give low values 0.988 | locus YCL016C, strain dcc1, hits give low values 0.986 | locus YCL029C, strain bik1, hits give low values 0.988 | locus YCL061C, strain MRC1, hits give low values 0.994 | locus YCL069W, strain vba3, hits give low values 1 | locus YCR088W, strain abp1, hits give low values 0.996 | locus YDL005C, strain med2, hits give low values 0.992 | locus YDL035C, strain GPR1, hits give low values 0.949 | locus YDL040C, strain nat1, hits give low values 0.974 | locus YDL074C, strain BRE1, hits give low values 1.01 | locus YDL101C, strain DUN1, hits give low values 0.989 | locus YDL134C, strain PPH21, hits give low values 0.958 | locus YDL185W, strain tfp1, hits give low values 0.999 | locus YDL192W, strain arf1, hits give low values 0.984 | locus YDR001C, strain nth1, hits give low values 0.993 | locus YDR069C, strain doa4, hits give low values 0.976 | locus YDR101C, strain arx1, hits give low values 1.04 | locus YDR137W, strain rgp1, hits give low values 0.994 | locus YDR150W, strain NUM1, hits give low values 0.981 | locus YDR159W, strain sac3, hits give low values 0.941 | locus YDR162C, strain NBP2, hits give low values 0.989 | locus YDR195W, strain ref2 0.945 | locus YDR297W, strain sur2, hits give low values 1 | locus YDR318W, strain mcm21, hits give low values 0.957 | locus YDR334W, strain swr1, hits give low values 0.996 | locus YDR335W, strain msn5, hits give low values 0.992 | locus YDR388W, hits give low values 0.984 | locus YDR502C, strain sam2, hits give low values 0.977 | locus YEL003W, strain gim4, hits give low values 0.994 | locus YEL037C, strain rad23, hits give low values 0.999 | locus YEL061C, strain CIN8 (second series), hits give low values 0.992 | locus YEL061C, strain CIN8, hits give low values 0.991 | locus YER015W, strain faa2, hits give low values 0.986 | locus YER016W, strain bim1, hits give low values 0.988 | locus YER110C, hits give low values 0.99 | locus YER111C, strain swi4, hits give low values 0.992 | locus YER155C, strain BEM2 (second series), hits give low values 0.867 | locus YER155C, strain BEM2, hits give low values 0.999 | locus YER167W, strain BCK2, hits give low values 0.999 | locus YFR010W, strain ubp6, hits give low values 0.997 | locus YGL078C, strain dbp3, hits give low values 0.996 | locus YGL086W, strain mad1, hits give low values 1.02 | locus YGL167C, strain pmr1, hits give low values 0.981 | locus YGL173C, strain kem1, hits give low values 0.99 | locus YGL227W, strain vid30, hits give low values 0.985 | locus YGL240W, strain doc1, hits give low values 0.967 | locus YGL248W, strain PDE1, hits give low values 0.965 | locus YGL253W, strain hxk2, hits give low values 0.974 | locus YGR078C, strain PAC10, hits give low values 0.981 | locus YGR135W, strain pre9, hits give low values 0.968 | locus YGR252W, strain gcn5, hits give low values 0.939 | locus YHR013C, strain ard1, hits give low values 0.918 | locus YHR027C, strain rpn1, hits give low values 0.997 | locus YHR030C, strain SLT2, hits give low values 1 and 1.01 | locus YHR079C, strain IRE1 (second series), hits give low values 0.996 | locus YHR079C, strain IRE1, hits give low values 1.01 | locus YHR094C, strain hxt1, hits give low values 0.975 | locus YHR129C, strain ARP1, hits give low values 0.994 | locus YHR142W, strain chs7, hits give low values 0.99 | locus YHR200W, strain rpn10, hits give low values 0.986 | locus YIL066C, strain RNR3, hits give low values 0.986 | locus YIL073C, strain SPO22, hits give low values 0.957 | locus YIL125W, strain kgd1, hits give low values 0.995 | locus YIR030C, strain dcg1, hits give low values 0.999 | locus YJL092W, strain hpr5, hits give low values 0.992 | locus YJL095W, strain BCK1 (second series), hits give low values 0.991 | locus YJL095W, strain BCK1, hits give low values 0.963 and 0.999 | locus YJL115W, strain asf1, hits give low values 1 | locus YJL129C, strain trk1, hits give low values 0.99 | locus YJL134W, strain LCB3, hits give low values 0.993 | locus YJL154C, strain vps35, hits give low values 1 | locus YJL164C, strain tpk1, hits give low values 0.996 | locus YJL166W, strain qcr8, hits give low values 0.986 | locus YJL168C, strain set2, hits give low values 0.993 | locus YJL187C, strain SWE1 (second series), hits give low values 0.98 | locus YJL187C, strain SWE1, hits give low values 0.994 | locus YJR043C, strain POL32, hits give low values 0.993 | locus YJR066W, strain TOR1, hits give low values 0.958
